# Activity calls are given as the source filed them.
# How the values were obtained:
# Albumin (Bos taurus) = Albumin (Bos taurus) (UniProt P02769); assay: bovine serum albumin binders on microarray, profiling panel, artefact control for SMM control protein annotation, biochemical, small-molecule microarray, Alexa647 label, 635/667 nm fluorescence (AID 1118); conditions: BSA-A647 binding, fluorescence 635 nm, higher = more signal;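 further: score merges 667 nm emission intensity and signal-to-noise per printed compound spot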
# Chain of Albumin (Bos taurus) (P02769 whole entry, looked up): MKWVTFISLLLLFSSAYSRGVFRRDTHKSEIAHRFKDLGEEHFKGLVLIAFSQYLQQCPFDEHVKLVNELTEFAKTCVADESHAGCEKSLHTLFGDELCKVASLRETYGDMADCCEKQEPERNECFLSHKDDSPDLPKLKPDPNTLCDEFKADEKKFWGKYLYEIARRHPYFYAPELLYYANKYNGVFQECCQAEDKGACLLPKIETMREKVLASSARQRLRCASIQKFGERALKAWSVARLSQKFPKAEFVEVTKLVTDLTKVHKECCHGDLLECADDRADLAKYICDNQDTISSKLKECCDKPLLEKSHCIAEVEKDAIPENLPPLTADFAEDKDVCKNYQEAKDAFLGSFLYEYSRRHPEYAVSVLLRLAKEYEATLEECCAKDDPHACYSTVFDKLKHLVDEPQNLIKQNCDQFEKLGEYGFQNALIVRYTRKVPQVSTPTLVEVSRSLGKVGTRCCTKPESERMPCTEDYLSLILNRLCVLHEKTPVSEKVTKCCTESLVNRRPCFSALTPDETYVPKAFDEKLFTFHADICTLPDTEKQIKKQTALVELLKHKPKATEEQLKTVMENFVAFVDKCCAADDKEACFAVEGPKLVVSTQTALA
# [1] = small-molecule microarray binders of probe aXIP, primary screen, biochemical, NeuroSMM set, 635/667 nm fluorescence (AID 1119); conditions: higher = more signal, called active from +8 up or from −8 down;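 further: probe is the protein aXip251-270 applied at 1 µg/mL to compound-printed slides; binding of probe to printed compounds measured as 667 nm fluorescence plus signal to noise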
# [2] = small-molecule binders of probe aNOTCH3, primary screen, biochemical, small-molecule microarray, 635/667 nm fluorescence (AID 1120); conditions: higher = more signal;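 further: probe is a biotin-tagged antibody raised against NOTCH3 rather than NOTCH3 protein; score merges spot fluorescence near 667 nm with spot signal to noise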
# [3] = small-molecule binders of probe aNOTCH2, primary screen, biochemical, small-molecule microarray, 635/667 nm fluorescence (AID 1121); conditions: higher = more signal;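 further: score merges feature fluorescence read at 667 nm with its signal to noise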
# [4] = molecular target: Carbonic anhydrase 2 (Homo sapiens) (UniProt P00918); assay: CAII small-molecule binders, profiling panel, biochemical, small-molecule microarray, Alexa647-labelled CAII (AID 1122); conditions: CAII-A647 binding fluorescence, higher = more signal
# [5] = COS7 lysate on small-molecule microarray, probe aHis, 635 nm (AID 1123); conditions: COS7 cell lysate, fluorescence, higher = more signal;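 further: z-score combines 667nm fluorescence intensity with signal-to-noise per printed compound spot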
# [6] = compound binding in COS7 lysate, probe aLAP1, primary screen, cell lysate, small-molecule microarray (AID 1124); conditions: probe aLAP1, fluorescence, higher = more signal;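 further: lysate comes from COS7 cells expressing LAP1 and is applied at 0.3 µg/mL; score merges spot fluorescence near 667 nm with signal-to-noise over triplicate slides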
# Sam68 (KHDRBS1) = assay: Sam68 small-molecule binders, primary screen, biochemical, small-molecule microarray, 635 nm fluorescence (AID 1125); conditions: small-molecule microarray binding, higher = more signal;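 further: score merges 667 nm channel intensity with signal to noise over triplicate slides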
# [7] = tested on: Chordin-like protein 2 (CHRDL2); assay: CHRDL2 small-molecule binders, primary screen, biochemical, small-molecule microarray, 635 nm fluorescence (AID 1126); conditions: small-molecule microarray binding, fluorescence 635 nm; higher = more signal;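 further: printed compound slides probed with Chrdl2 protein at 4 µg/mL for 1 h at 4 C; score merges 667 nm emission intensity with signal to noise over three replicate slides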
# [8] = molecular target: Concanavalin-A (Canavalia ensiformis) (UniProt P02866); assay: ConA small-molecule binders, primary screen, artefact control for SMM control protein annotation, biochemical, small-molecule microarray, Alexa647 label, 635 nm (AID 1127); conditions: ConA-A647 binding fluorescence, higher = more signal;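 further: z combines 667 nm emission intensity with signal-to-noise across three replicate slides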
# Chain of Concanavalin-A (Canavalia ensiformis) (P02866 whole entry, looked up): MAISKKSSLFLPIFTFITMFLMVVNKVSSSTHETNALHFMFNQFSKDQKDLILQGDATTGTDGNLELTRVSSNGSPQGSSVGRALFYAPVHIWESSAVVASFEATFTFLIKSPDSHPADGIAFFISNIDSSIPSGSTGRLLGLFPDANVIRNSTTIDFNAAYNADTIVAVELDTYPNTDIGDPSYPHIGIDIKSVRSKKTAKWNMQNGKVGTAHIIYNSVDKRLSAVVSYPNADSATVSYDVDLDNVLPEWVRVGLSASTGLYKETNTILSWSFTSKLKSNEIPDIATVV
# [9] = anti-His antibody binders, primary screen, artefact control for SMM control protein annotation, biochemical, small-molecule microarray, 635 nm fluorescence (AID 1128); conditions: anti-His Alexa647 antibody binding, higher = more signal;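 further: score merges feature fluorescence with signal-to-noise for each printed compound spot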
# [10] = tested on: Human papillomavirus type 1a E7 protein (residues 1-88); assay: HPV1a E7 small-molecule binders, primary screen, biochemical, small-molecule microarray, residues 1-88, 635 nm (AID 1129); conditions: small-molecule microarray binding, fluorescence 635 nm; higher = more signal
# [11] = molecular target: Focal adhesion kinase 1 (Homo sapiens) (UniProt Q05397); assay: small-molecule microarray binders of FAK, primary screen, biochemical, 635/667 nm fluorescence, BSA, DTT (AID 1130); conditions: PTK2 binding, 635 nm fluorescence, higher = more signal;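 further: composite of spot emission at 667 nm and signal to noise over triplicate slides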
# Chain of Focal adhesion kinase 1 (Homo sapiens) (Q05397 whole entry, looked up): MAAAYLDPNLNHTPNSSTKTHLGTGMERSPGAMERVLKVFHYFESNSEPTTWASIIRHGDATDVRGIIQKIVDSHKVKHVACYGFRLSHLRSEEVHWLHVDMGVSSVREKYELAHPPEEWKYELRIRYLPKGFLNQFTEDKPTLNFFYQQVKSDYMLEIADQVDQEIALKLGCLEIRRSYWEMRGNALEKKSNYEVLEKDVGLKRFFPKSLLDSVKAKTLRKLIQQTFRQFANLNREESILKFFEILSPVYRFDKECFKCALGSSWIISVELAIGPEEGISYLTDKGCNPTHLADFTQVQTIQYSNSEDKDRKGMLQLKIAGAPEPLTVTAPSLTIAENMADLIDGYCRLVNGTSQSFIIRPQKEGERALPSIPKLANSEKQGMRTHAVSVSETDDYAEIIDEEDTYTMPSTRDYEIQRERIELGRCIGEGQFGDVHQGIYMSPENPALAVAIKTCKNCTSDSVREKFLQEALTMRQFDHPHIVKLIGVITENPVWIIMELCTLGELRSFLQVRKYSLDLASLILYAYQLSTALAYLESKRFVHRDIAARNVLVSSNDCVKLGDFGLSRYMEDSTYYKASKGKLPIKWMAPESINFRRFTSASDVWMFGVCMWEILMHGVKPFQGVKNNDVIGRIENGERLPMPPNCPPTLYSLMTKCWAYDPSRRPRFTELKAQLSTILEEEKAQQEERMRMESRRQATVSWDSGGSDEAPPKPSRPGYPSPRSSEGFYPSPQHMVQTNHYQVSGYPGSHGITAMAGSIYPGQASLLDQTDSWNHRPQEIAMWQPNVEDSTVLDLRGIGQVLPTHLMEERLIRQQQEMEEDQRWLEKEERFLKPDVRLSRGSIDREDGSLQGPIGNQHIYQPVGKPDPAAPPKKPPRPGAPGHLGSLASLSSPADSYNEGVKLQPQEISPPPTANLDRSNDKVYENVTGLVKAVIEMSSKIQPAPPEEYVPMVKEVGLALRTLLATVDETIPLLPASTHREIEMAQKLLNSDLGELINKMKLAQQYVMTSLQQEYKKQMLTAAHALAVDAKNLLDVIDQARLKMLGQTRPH
# [12] = tested on: Fibrinogen (Alexa647-labelled); assay: fibrinogen binders on compound microarrays, profiling panel, artefact control for SMM control-protein annotation, biochemical, small-molecule microarray, 635/667 nm fluorescence (AID 1131); conditions: fibrinogen-A647 binding fluorescence, higher = more signal;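 further: z-score merges 667 nm fluorescence with per-spot signal-to-noise over triplicate slides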
# [13] = molecular target: Follistatin (Homo sapiens) (UniProt P19883); assay: follistatin binders on small-molecule microarrays, primary screen, biochemical, small-molecule microarray, 635/667 nm fluorescence (AID 1132); conditions: FST binding, 635 nm fluorescence, higher = more signal
# Chain of Follistatin (Homo sapiens) (P19883 whole entry, looked up): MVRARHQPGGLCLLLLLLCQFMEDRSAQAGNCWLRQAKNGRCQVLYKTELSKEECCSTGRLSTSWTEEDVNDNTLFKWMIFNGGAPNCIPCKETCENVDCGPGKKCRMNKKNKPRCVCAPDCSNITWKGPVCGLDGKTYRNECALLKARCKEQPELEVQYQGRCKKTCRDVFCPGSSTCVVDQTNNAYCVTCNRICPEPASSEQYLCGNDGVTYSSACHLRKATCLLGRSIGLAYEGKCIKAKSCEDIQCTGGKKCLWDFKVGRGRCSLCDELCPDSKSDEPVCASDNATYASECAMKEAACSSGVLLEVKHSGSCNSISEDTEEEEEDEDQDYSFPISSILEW
# [14] = molecular target: Fibroblast growth factor 2 (Homo sapiens) (UniProt P09038); assay: FGF2 binders on small-molecule microarrays, primary screen, biochemical, small-molecule microarray, 635/667 nm fluorescence (AID 1133); conditions: small-molecule microarray binding, FGF2, fluorescence 635/667; higher = more signal
# Chain of Fibroblast growth factor 2 (Homo sapiens) (P09038 whole entry, looked up): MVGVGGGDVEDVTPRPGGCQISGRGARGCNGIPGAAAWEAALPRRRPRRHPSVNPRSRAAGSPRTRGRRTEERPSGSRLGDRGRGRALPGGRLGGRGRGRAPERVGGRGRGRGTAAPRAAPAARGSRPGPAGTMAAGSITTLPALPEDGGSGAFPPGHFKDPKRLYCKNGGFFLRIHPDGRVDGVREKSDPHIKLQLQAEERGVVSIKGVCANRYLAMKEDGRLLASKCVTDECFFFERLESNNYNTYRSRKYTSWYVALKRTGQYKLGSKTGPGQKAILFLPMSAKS
# [15] = mitochondrial membrane potential change in A549 cells, profiling panel, cell-based, JC-1 fluorescence, basal, 24 h, 100 nL (AID 1138); conditions: higher = more signal;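 further: A549 lung adenocarcinoma cells under basal conditions with no added stimulus; test concentration not given here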
# Lefty1 = Lefty1 binders on small-molecule microarrays, primary screen, biochemical, small-molecule microarray, 635/667 nm fluorescence (AID 1139); conditions: small-molecule microarray binding, fluorescence 635/667; higher = more signal
# [16] = tested on: wheat germ agglutinin (Triticum aestivum), Alexa647-labelled; assay: wheat germ agglutinin binders on compound microarrays, profiling panel, artefact control for SMM control-protein annotation, biochemical, small-molecule microarray, 635/667 nm fluorescence (AID 1140); conditions: WGA-A647 binding, 635 nm fluorescence, higher = more signal;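 further: score merges 667 nm feature emission with signal to noise over triplicate slides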
# [17] = molecular target: Luciferin 4-monooxygenase (Photinus pyralis) (UniProt P08659); assay: firefly luciferase enzyme inhibitors, primary screen, biochemical, luminescence, purified enzyme, 2006 set (AID 1141); conditions: SteadyGlo luminescence, 30 min, higher = more signal, called active from +8 up or from −8 down;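 further: cell-free assay with purified firefly luciferase at 100 ng per well in PBS; test concentration not given here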
# Chain of Luciferin 4-monooxygenase (Photinus pyralis) (P08659 whole entry, looked up): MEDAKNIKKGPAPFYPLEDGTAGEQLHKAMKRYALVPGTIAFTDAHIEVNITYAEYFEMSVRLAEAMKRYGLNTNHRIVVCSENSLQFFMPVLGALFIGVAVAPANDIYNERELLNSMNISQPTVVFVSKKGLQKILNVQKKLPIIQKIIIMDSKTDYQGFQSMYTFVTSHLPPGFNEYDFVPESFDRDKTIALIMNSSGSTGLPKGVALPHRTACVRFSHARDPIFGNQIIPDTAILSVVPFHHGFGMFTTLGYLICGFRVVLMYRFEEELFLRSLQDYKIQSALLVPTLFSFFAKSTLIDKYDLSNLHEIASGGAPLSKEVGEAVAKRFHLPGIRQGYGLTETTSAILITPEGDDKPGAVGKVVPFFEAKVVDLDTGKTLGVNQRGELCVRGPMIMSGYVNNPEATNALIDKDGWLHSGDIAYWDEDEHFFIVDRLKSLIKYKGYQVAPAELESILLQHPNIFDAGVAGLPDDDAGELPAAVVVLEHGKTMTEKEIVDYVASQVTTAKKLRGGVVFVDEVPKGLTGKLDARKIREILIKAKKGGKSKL
SMILES,composite z-score (Albumin (Bos taurus)),composite Z-score [1],composite z-score [2],composite z-score [3],composite z-score [4],composite z-score [5],composite z-score [6],composite z-score (Sam68 (KHDRBS1)),composite z-score [7],composite z-score [8],composite z-score [9],composite z-score [10],composite z-score [11],composite z-score [12],composite z-score [13],composite z-score [14],z-score [15],composite z-score (Lefty1),composite z-score [16],z-score [17]
CCCC#C[Si](O[C@H](CC)c1cn(Cc2cccc(Cl)c2)nn1)(C(C)C)C(C)C,0.697,-0.014 (inactive),0.0715,-0.179,0.182,1.03,0.249,1.18,0.103,0.7,0.849,0.87,-0.442,0.684,0.357,0.54,-0.264,0.467,0.686,-0.786 (inactive)
O=C(NCCO)C1=C[C@H](Oc2ccccc2I)[C@@H](O)[C@H](N(Cc2ccco2)C(=O)Cc2ccccc2)C1,-0.884,0.524 (inactive),-0.0014,-0.0956,-0.17,-0.604,-0.0107,-0.24,0.607,-0.981,-0.169,0.234,-0.27,-0.175,0.863,0.58,-1.18,0.624,-0.109,0.341 (inactive)
C=C(C(=O)CC[C@@H](OC(=O)c1cccnc1)c1ccccc1OCCO)C(C)C,0.116,0.59 (inactive),0.0909,-0.092,0.638,0.206,1.51,0.489,0.411,-0.67,-0.242,0.131,-0.0995,0.0673,0.719,0.647,-0.102,1.23,0.486,-0.484 (inactive)
CN1C=C(C(=O)OCCS(C)(=O)=O)C(C(=O)OCCS(C)(=O)=O)=CC(c2ccc(CO)cc2)=CC1C1CC1 (stereo not given),-0.0317,0.0063 (inactive),-0.0918,-0.133,0.497,0.951,0.901,0.449,-0.246,0.168,-0.281,0.138,0.0684,0.28,0.126,-0.101,1.48,0.53,0.922,-1.5 (inactive)
CN1C(=O)C2C=CC(C(O)C3CC=CCC3)N(N(c3ccccc3)c3ccccc3)C2C1=O (stereo not given),-0.197,0.0007 (inactive),0.0715,0.19,-0.287,-0.202,0.52,-1.25,0.774,-0.372,0.118,-1.42,0.102,0.0963,0.988,-0.179,0.43,0.449,0.259,0.529 (inactive)
O=C1N[C@@H](Cc2ccccc2)C(=O)N2[C@@H]1C[C@@H](C(=O)O)[C@H]2c1cccc(OCCO)c1,0.0429,0.108 (inactive),-0.0362,-0.124,0.733,0.514,0.256,1.22,0.992,0.311,3.3,1.03,0.27,0.56,1.38,1.43,0.849,1.49,0.552,-1.91 (inactive)
C=C(CC1([C@@H](NP(=O)(c2ccccc2)c2ccccc2)[C@H]2C[C@@H]2CCCC)CC1)c1ccccc1,0.844,0.121 (inactive),0.335,0.17,0.252,2.67,-0.293,1.14,-0.874,0.546,0.767,1.19,0.0976,0.746,0.132,0.0962,-0.0757,-0.415,0.729,2.82 (inactive)
COCCOC(=O)N1C(=O)[C@@]2(c3cc(C#CC4(O)CCCCCC4)ccc31)[C@H](c1ccc(OCCO)cc1)N1[C@H](c3ccccc3)[C@H](c3ccccc3)OC(=O)[C@H]1[C@@H]2C(=O)N1CCN(c2ncccn2)CC1,0.716,-0.232 (inactive),0.0026,-0.146,0.497,1.46,-0.163,1.3,0.34,1.13,1.39,1.21,0.333,0.956,1.03,0.758,-1.1,0.651,0.458,-0.606 (inactive)
CC(C)NC(=O)[C@@H]1c2ccccc2C(=O)N(C2Cc3ccccc3C2)[C@H]1c1ccc(CO)cc1,0.416,0.392 (inactive),-0.145,-0.117,0.492,1.62,0.781,0.983,-0.321,0.771,1.51,1.04,0.0815,0.445,0.351,0.162,2.54,-0.0727,0.664,0.668 (inactive)
[N-]=[N+]=Nc1ccccc1[C@H]1OC(c2ccc(OCCCO)cc2)=N[C@@]1(CCS(=O)(=O)c1ccccc1)C(=O)NCC(O)CO (stereo not given in full),0.876,-0.0683 (inactive),0.102,-0.0984,0.718,3.02,0.261,1.33,-0.907,0.833,1.52,0.94,0.605,1.07,1.27,0.057,0.233,-0.0179,0.914,-9.88 (active)

# — PubChem BioAssay
